Assay results published in PubChem BioAssay (EPA / NIEHS).
Records with an inconclusive call do not appear. The source made the active and inactive calls. Rule for the calls, unless noted: active = hit-call score of the fitted dose curve at least 0.9, where 1 is the maximum; inactive = score below 0.9.

What was measured:
[1] = target: X-box-binding protein 1 (Homo sapiens) (UniProt P17861); test: ATG_Xbp1_CIS: Attagene CIS-FACTORIAL HepG2 Assay for human X-box Binding Protein 1 (XBP1) (AID 2282972); conditions: HepG2 XBP1 cis-element reporter, Attagene multiplex; actives raise or lower the signal
X-box-binding protein 1 (Homo sapiens), sequence (P17861 whole entry, looked up, the tested form may be a part): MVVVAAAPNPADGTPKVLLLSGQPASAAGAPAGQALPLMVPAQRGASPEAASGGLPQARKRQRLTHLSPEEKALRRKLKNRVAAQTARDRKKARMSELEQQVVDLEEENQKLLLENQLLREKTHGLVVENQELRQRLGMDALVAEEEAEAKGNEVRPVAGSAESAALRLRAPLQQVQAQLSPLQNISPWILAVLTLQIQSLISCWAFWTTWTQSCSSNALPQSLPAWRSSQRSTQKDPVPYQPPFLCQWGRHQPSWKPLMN
How it was run: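 Fluorescence-labelled cDNA fragments from reporter transcripts, separated by capillary electrophoresis, give the signal. Source: HepG2 cells transfected with promoter-driven reporter units, harvested 24 h post-dose. DMSO served as reference for bidirectional curve fitting.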

[2] = ATG_M_19_TRANS: Attagene TRANS-FACTORIAL HepG2 Assay for M19 Transcription Factor (Internal Marker) (AID 2282974; active = hit-call score of the fitted dose curve at least 0.9, where 1 is the maximum); conditions: HepG2 Attagene TRANS-FACTORIAL M19 internal marker reporter
How it was run: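 24 h chemical exposure of transiently transfected HepG2 (MRTU library). RNA → oligo(dT) RT → PCR → 6-FAM labelling → HpaI cut → CE fluorescence. Positive-direction fit vs DMSO baseline; background internal-marker readout.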

[3] = target: Glucocorticoid receptor (Homo sapiens) (UniProt P04150); test: ATG_GR_TRANS: Attagene TRANS-FACTORIAL HepG2 Assay for human Glucocorticoid Receptor (GR) (AID 2282978; active = hit-call score of the fitted dose curve at least 0.9, where 1 is the maximum;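 note: activators score as hits since higher reporter transcript over DMSO is fitted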); conditions: HepG2 Attagene TRANS GR reporter, mRNA transcription
Glucocorticoid receptor (Homo sapiens), sequence (P04150 whole entry, looked up, the tested form may be a part): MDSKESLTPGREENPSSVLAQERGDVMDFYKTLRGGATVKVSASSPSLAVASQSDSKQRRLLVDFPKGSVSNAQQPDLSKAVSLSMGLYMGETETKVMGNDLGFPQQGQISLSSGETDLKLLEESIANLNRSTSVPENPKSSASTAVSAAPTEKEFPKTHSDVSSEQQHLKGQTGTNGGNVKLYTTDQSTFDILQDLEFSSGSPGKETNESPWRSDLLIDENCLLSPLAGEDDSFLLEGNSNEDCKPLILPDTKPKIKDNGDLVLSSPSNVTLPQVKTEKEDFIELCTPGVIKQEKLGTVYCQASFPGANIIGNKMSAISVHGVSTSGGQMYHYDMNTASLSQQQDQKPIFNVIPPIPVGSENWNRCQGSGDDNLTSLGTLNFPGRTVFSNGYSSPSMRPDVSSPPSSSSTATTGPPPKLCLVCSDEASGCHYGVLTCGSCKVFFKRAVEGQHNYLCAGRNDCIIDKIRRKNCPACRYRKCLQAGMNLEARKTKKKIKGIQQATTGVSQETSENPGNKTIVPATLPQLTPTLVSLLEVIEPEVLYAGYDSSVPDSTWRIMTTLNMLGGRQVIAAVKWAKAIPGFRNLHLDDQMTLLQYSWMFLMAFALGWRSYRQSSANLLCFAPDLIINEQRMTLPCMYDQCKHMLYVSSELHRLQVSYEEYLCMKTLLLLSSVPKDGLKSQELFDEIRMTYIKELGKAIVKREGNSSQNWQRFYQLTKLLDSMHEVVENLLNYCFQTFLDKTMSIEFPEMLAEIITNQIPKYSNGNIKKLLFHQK
How it was run: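 Transient MRTU transfection of HepG2 (GAL4-UAS reporters, exogenous NR-GAL4 chimeras), 24 h dosing. Readout: reporter transcript via RT-PCR + capillary electrophoresis fluorescence. Positive direction vs DMSO baseline.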

[4] = target: Oxysterols receptor LXR-alpha (Homo sapiens) (UniProt Q13133); test: ATG_LXRa_TRANS: Attagene TRANS-FACTORIAL HepG2 Assay for human Liver X Receptor alpha (LXRa) (AID 2282980; active = hit-call score of the fitted dose curve at least 0.9, where 1 is the maximum); conditions: HepG2 Attagene TRANS reporter, LXRa transactivation
Oxysterols receptor LXR-alpha (Homo sapiens), sequence (Q13133 whole entry, looked up, the tested form may be a part): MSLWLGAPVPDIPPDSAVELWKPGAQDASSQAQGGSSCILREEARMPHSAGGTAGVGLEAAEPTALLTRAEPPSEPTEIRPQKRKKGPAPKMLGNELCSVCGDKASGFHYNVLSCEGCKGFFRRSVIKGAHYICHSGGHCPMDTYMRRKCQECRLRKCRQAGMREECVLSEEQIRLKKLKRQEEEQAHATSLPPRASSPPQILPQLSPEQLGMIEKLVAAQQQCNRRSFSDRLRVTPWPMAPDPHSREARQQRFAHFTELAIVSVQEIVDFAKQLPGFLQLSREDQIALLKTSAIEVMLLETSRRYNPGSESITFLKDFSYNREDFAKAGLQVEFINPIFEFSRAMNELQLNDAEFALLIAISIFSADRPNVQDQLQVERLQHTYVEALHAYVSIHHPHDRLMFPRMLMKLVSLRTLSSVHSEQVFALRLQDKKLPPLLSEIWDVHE
How it was run: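 In this multiplexed TRANS system, compounds act on HepG2 cells carrying GAL4-UAS reporter units and a receptor-GAL4 fusion for 24 h. Induced reporter RNA is amplified, fluorescently labelled and sized by capillary electrophoresis, with DMSO as baseline.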

[5] = ATG_M_32_TRANS: Attagene TRANS-FACTORIAL HepG2 Assay for M32 Transcription Factor (Internal Marker) (AID 2282984; active = hit-call score of the fitted dose curve at least 0.9, where 1 is the maximum;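 note: transcript level of a background control reporter unit measured by RT-PCR and capillary electrophoresis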); conditions: HepG2 Attagene TRANS M32 internal marker reporter
How it was run: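 HepG2 cells transiently transfected with GAL4-UAS reporter units, dosed for 24 hours. Reporter mRNA quantified by RT-PCR, 6-FAM labelling, HpaI digestion and capillary electrophoresis; internal-marker signal fitted upward relative to DMSO.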

[6] = target: Transcriptional activator Myb (Homo sapiens) (UniProt P10242); test: ATG_Myb_CIS: Attagene CIS-FACTORIAL HepG2 Assay for human Myeloblastosis (Myb) Proto-Oncogene Transcription Factor (AID 2282986); conditions: HepG2 Attagene CIS-FACTORIAL Myb reporter transcription; actives raise or lower the signal
How it was run: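 HepG2, transient MRTU transfection (cis-element promoters, endogenous TF activity), 24 h compound exposure. Readout: reporter mRNA via RT-PCR, 6-FAM labeling, HpaI digest, capillary electrophoresis. Gain/loss fit vs DMSO.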

[7] = target: Nuclear respiratory factor 1 (Homo sapiens) (UniProt Q16656); test: ATG_NRF1_CIS: Attagene CIS-FACTORIAL HepG2 Assay for human Nuclear Respiratory Factor 1 (NRF1) Orphan Gene (AID 2282987); conditions: HepG2 NRF1 cis-element reporter, Attagene multiplex; actives raise or lower the signal
Nuclear respiratory factor 1 (Homo sapiens), sequence (Q16656 whole entry, looked up): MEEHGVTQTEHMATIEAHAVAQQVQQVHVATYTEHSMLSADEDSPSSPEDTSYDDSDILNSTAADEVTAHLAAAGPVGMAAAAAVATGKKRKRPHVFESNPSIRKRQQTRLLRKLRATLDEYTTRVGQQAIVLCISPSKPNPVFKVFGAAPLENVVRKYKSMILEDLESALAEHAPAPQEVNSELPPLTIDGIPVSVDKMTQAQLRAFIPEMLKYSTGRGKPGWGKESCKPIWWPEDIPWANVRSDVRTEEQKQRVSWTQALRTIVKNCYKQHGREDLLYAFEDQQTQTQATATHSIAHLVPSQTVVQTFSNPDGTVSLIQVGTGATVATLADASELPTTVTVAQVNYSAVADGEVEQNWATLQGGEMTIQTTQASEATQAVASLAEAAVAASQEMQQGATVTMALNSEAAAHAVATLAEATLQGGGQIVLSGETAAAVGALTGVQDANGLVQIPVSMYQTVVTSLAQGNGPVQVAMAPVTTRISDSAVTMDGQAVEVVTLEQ
How it was run: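 Endogenous NRF1-driven reporter transcription measured in transiently transfected human HepG2 liver cells. Readout: reporter mRNA by RT-PCR and capillary electrophoresis with fluorescence detection, 24 h post-dosing. Gain or loss of signal fitted relative to DMSO baseline.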

[8] = ATG_NFI_CIS: Attagene CIS-FACTORIAL HepG2 Assay for human Nuclear Factor I (NFI) (AID 2282989); conditions: HepG2 cis-regulatory reporter, NFI response element transcription; actives raise or lower the signal
How it was run: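 Endogenous TF activity in HepG2 cells transiently transfected with cis-element-driven multiplexed reporter units, read 24 h after dosing. Reporter mRNA quantified by RT-PCR, 6-FAM labelling, HpaI digestion and capillary electrophoresis; bidirectional fit versus DMSO.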

[9] = target: Myc proto-oncogene protein (Homo sapiens) (UniProt P01106); test: ATG_Myc_CIS: Attagene CIS-FACTORIAL HepG2 Assay for human Myelocytomatosis (Myc) Proto-Oncogene Transcription Factor (AID 2282990); conditions: HepG2, Attagene cis-reporter transcription factor activity; actives raise or lower the signal
Myc proto-oncogene protein (Homo sapiens), sequence (P01106 whole entry, looked up): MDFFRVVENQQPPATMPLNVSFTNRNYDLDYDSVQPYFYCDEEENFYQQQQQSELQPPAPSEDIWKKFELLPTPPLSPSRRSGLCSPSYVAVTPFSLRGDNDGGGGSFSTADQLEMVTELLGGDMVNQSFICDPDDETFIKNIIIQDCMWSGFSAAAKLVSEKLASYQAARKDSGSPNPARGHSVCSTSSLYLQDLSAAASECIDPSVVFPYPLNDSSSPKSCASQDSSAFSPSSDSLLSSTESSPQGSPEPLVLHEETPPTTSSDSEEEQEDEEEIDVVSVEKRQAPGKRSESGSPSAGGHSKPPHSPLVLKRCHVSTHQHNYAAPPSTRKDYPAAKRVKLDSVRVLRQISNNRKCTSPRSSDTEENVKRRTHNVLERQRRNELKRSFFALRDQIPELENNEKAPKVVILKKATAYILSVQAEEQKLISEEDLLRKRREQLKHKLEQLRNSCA
How it was run: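 Transiently transfected HepG2 cells bearing cis-promoter reporter units for endogenous transcription factors; 24 h exposure. Reporter mRNA measured by RT-PCR, 6-FAM primer extension, HpaI cut and capillary electrophoresis; bidirectional fit relative to DMSO.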

[10] = ATG_NRF2_ARE_CIS: Attagene CIS-FACTORIAL HepG2 Assay for human Nuclear Factor Erythroid 2 Related Factor 2 (NFR2) response to Antioxidant Response Elements (ARE) (AID 2282992); conditions: HepG2 Attagene ARE/NRF2 reporter, transcription factor activity; actives raise or lower the signal
How it was run: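 Multiplexed reporter mRNA profiling in HepG2 after a 24 h chemical exposure. Curves fitted in both directions relative to DMSO negative control.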

[11] = target: Bile acid receptor (Homo sapiens) (UniProt Q96RI1); test: ATG_FXR_TRANS: Attagene TRANS-FACTORIAL HepG2 Assay for Farnesoid X Receptor (FXR) (AID 2282979; active = hit-call score of the fitted dose curve at least 0.9, where 1 is the maximum;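 note: hits raise reporter mRNA above DMSO so AC50 marks FXR activation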); conditions: HepG2 Attagene TRANS FXR-GAL4 reporter transcription
Bile acid receptor (Homo sapiens), sequence (Q96RI1 whole entry, looked up, the tested form may be a part): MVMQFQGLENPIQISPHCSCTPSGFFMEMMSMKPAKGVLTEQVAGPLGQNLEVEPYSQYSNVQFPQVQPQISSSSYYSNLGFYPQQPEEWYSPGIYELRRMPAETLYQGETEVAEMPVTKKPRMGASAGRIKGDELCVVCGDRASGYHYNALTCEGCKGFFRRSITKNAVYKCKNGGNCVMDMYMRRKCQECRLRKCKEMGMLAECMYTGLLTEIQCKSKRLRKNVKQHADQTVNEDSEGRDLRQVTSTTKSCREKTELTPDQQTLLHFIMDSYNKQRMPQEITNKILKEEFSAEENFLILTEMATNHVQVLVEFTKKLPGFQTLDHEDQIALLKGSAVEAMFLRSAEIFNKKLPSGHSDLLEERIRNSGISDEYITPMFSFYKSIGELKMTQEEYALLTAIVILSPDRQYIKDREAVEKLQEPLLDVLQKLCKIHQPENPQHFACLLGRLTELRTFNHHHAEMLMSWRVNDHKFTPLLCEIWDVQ
How it was run: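 After 24 h chemical treatment of transfected HepG2 cells, GAL4-UAS reporter transcripts driven by an exogenous FXR-GAL4 fusion were measured by RT-PCR and capillary electrophoresis. Increases over DMSO were fitted.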

[12] = target: Oxysterols receptor LXR-beta (Homo sapiens) (UniProt P55055); test: ATG_LXRb_TRANS: Attagene TRANS-FACTORIAL HepG2 Assay for human Liver X Receptor beta (LXRb) (AID 2282981; active = hit-call score of the fitted dose curve at least 0.9, where 1 is the maximum); conditions: HepG2 Attagene TRANS GAL4-LXRb reporter, mRNA
Oxysterols receptor LXR-beta (Homo sapiens), sequence (P55055 whole entry, looked up, the tested form may be a part): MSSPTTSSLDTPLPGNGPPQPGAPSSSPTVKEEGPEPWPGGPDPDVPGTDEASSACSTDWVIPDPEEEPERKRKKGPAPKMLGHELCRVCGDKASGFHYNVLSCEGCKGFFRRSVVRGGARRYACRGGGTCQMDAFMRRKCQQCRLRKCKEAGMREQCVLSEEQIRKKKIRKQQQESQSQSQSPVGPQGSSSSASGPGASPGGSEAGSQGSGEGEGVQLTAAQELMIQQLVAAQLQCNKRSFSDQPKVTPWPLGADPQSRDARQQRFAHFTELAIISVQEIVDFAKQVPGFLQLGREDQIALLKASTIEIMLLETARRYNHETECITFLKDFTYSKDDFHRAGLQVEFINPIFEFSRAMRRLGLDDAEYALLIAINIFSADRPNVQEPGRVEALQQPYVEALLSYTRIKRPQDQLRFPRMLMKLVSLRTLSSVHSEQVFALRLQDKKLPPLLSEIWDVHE
How it was run: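 HepG2 cells transiently transfected with GAL4-UAS reporter units for chimeric NR-Gal4 proteins, dosed for 24 h. Reporter transcripts measured by RT-PCR and capillary electrophoresis; gain-of-signal fitting relative to DMSO.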

[13] = ATG_NF_kB_CIS: Attagene CIS-FACTORIAL HepG2 Assay for human Nuclear Factor Kappa B (NF-kB) (AID 2282991); conditions: HepG2 Attagene cis-factorial NF-kB reporter mRNA; actives raise or lower the signal
How it was run: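 Read-out: reporter transcript levels quantified by RT-PCR plus capillary electrophoresis of 6-FAM-labelled, HpaI-cut fragments. Transfected HepG2 cells, 24 h compound exposure, endogenous NF-kB-driven cis element; gain or loss scored versus DMSO.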

[14] = ATG_GAL4_TRANS: Attagene TRANS-FACTORIAL HepG2 Assay for GAL4 (Internal Marker) (AID 2282976; active = hit-call score of the fitted dose curve at least 0.9, where 1 is the maximum); conditions: HepG2 Attagene TRANS GAL4 internal marker reporter
How it was run: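 Liver HepG2 line bearing multiplexed GAL4-UAS reporter constructs; 24 h chemical treatment. Transcripts were quantified as fluorescent fragments on capillary electrophoresis after RT-PCR and HpaI cut, with activity fitted upward from DMSO.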

[15] = target: Estrogen-related receptor gamma (Homo sapiens) (UniProt P62508); test: ATG_ERRg_TRANS: Attagene TRANS-FACTORIAL HepG2 Assay for human Estrogen-Related Receptor gamma (ERRg) (AID 2282977; active = hit-call score of the fitted dose curve at least 0.9, where 1 is the maximum;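 note: hits increase reporter signal over DMSO so potencies reflect activators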); conditions: HepG2 Attagene TRANS reporter, ERRg transactivation
Estrogen-related receptor gamma (Homo sapiens), sequence (P62508 whole entry, looked up, the tested form may be a part): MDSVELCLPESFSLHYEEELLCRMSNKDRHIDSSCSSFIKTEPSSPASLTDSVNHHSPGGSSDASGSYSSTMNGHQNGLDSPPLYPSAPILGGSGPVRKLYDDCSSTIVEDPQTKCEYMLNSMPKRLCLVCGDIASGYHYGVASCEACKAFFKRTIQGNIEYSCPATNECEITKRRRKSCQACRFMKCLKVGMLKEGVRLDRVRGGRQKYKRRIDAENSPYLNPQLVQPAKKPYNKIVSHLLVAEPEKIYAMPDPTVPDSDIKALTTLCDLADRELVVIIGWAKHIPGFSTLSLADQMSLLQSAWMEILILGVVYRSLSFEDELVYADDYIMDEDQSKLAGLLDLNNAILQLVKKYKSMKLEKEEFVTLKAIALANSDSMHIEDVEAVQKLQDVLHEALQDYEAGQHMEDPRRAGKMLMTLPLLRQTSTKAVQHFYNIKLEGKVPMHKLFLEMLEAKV
How it was run: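 HepG2 cells transiently transfected with multiplexed GAL4-UAS reporter units driven by chimeric NR-Gal4 proteins; 24 h exposure. Reporter mRNA quantified by RT-PCR, fluorescent labelling, HpaI digestion and capillary electrophoresis; gain of signal vs DMSO.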

[16] = target: Nuclear receptor subfamily 4 group A member 2 (Homo sapiens) (UniProt P43354); test: ATG_NURR1_TRANS: Attagene TRANS-FACTORIAL HepG2 Assay for human Nuclear Receptor Related Protein 1 (NURR1) (AID 2282985; active = hit-call score of the fitted dose curve at least 0.9, where 1 is the maximum); conditions: HepG2 Attagene TRANS reporter, mRNA readout
Nuclear receptor subfamily 4 group A member 2 (Homo sapiens), sequence (P43354 whole entry, looked up, the tested form may be a part): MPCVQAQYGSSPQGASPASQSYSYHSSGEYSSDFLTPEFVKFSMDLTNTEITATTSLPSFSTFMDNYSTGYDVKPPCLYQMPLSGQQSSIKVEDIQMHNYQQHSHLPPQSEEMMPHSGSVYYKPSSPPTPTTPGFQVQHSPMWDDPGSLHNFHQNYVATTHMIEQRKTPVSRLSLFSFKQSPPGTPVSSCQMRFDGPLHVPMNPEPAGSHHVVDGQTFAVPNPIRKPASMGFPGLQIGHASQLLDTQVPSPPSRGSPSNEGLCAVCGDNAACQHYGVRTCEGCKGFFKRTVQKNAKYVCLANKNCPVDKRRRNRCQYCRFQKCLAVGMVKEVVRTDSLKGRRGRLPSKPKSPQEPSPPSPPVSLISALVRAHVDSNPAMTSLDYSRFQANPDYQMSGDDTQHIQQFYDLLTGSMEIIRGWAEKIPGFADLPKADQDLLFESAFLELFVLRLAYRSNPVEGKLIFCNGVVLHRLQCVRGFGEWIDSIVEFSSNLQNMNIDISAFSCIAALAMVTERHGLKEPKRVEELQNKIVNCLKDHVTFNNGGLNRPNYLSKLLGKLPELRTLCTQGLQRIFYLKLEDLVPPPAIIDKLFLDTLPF
How it was run: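 HepG2 cells transiently transfected with NURR1-Gal4 chimera and GAL4-UAS reporter units; after 24 hr compound exposure, reporter mRNA quantified by RT-PCR and capillary electrophoresis; gain of signal fitted against DMSO.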

[17] = target: Hepatocyte nuclear factor 4-alpha (Homo sapiens) (UniProt P41235); test: ATG_HNF4a_TRANS: Attagene TRANS-FACTORIAL HepG2 Assay for human Hepatocyte Nuclear Factor 4 alpha (HNF4a) (AID 2282982; active = hit-call score of the fitted dose curve at least 0.9, where 1 is the maximum); conditions: HepG2 HNF4a transactivation reporter, mRNA readout
Hepatocyte nuclear factor 4-alpha (Homo sapiens), sequence (P41235 whole entry, looked up, the tested form may be a part): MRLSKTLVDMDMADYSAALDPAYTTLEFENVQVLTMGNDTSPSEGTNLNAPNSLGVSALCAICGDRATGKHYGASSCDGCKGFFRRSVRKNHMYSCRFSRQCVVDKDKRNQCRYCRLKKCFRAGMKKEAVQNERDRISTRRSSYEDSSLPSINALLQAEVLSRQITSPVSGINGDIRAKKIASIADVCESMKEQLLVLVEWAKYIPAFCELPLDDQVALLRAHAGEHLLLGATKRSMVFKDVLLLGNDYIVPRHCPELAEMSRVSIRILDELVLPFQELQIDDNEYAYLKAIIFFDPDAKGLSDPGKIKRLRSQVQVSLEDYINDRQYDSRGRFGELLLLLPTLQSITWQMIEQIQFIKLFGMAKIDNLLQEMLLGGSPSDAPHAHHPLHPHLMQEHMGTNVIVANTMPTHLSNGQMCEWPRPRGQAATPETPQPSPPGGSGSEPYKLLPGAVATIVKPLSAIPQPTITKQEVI
How it was run: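 HepG2 cells transiently transfected with HNF4a-Gal4 chimera and GAL4-UAS reporter units, dosed for 24 h. Reporter mRNA measured by RT-PCR, fluorescent primer extension and capillary electrophoresis; gain-of-signal fitted relative to DMSO.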

[18] = ATG_M_06_TRANS: Attagene TRANS-FACTORIAL HepG2 Assay for M06 Transcription Factor (Internal Marker) (AID 2282983; active = hit-call score of the fitted dose curve at least 0.9, where 1 is the maximum); conditions: HepG2 Attagene TRANS M06 internal marker reporter
How it was run: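 Internal-marker background readout from a multiplexed TRANS reporter system in HepG2; 24 h dosing; mRNA induction quantified by RT-PCR plus capillary electrophoresis fluorescence; DMSO as negative control and baseline.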

Measured: AC50

CCCCCCCCCCCCCl
inactive: [1] | [2] | [3] | [4] | [5] | [6] | [7] | [8] | [9] | [10]

CC(C)(C)c1ccc(CCOc2ncnc3ccccc23)cc1
inactive: [1] | [2] | [11] | [12] | [6] | [7] | [8] | [9] | [10]

CNC(=O)O/N=C/C(C)(C)S(C)(=O)=O
inactive: [1] | [2] | [5] | [6] | [7] | [8] | [9] | [13] | [10]

CC1(C)COP(Oc2ccccc2)OC1
not listed: [2] | [4] | [17] | [18]
inactive: all other assays above

CN(C1CCCCC1)C1CCCCC1
active: [10] 61100 nM
not listed: [5] | [11] | [12] | [13] | [14] | [15] | [16]
inactive: all other assays above

O=C(O)COc1cc(Cl)c(Cl)cc1Cl
inactive: [1] | [2] | [3] | [5] | [6] | [7] | [8] | [9] | [10]

c1csc(-c2ccc(-c3cccs3)s2)c1
active: [1] 2540 nM | [10] 1220 nM
inactive: [2] | [4] | [12] | [17] | [5] | [6] | [7] | [9]

CCC[CH2][Sn]([Cl])([Cl])[CH2]CCC
active: [1] 1200 nM | [7] 778 nM | [8] 458 nM | [13] 1990 nM | [10] 315 nM
inactive: [2] | [11] | [17] | [18] | [6] | [9]

O=C(N[C@H]1CN2CCC1CC2)c1ccc2c(c1)OCCO2
not listed: [2] | [4] | [8] | [11] | [13] | [16] | [17]
inactive: all other assays above

Cc1cc(Cl)ccc1OC(C)C(=O)O (stereo not drawn)
inactive: [1] | [2] | [6] | [7] | [8] | [9] | [13] | [10]

Cc1cc(SCc2sc(-c3ccc(C(F)(F)F)c(F)c3)nc2C)ccc1OCC(=O)O
inactive: [2] | [3] | [12] | [7] | [9] | [13] | [10]
active: [1] 25200 nM

Oc1cccc(-c2ccccc2)c1
active: [8] 139000 nM
not listed: [2] | [4] | [5] | [10] | [11] | [12] | [17]
inactive: all other assays above

CCCCC(CC)C(=O)Cl (stereo not drawn)
inactive: [1] | [2] | [11] | [17] | [6] | [7] | [8] | [9] | [13] | [10]

CN(CCCC(O)c1cccnc1)N=O (stereo not drawn)
inactive: [1] | [2] | [11] | [17] | [16] | [6] | [7] | [9] | [13] | [10]

O=[N+]([O-])c1ccc(Cl)c([N+](=O)[O-])c1
active: [9] 3710 nM
inactive: [1] | [2] | [3] | [4] | [5] | [16] | [6] | [7] | [8]

C[C@@H]1O[C@@H](O[C@H]2C[C@@H](O)[C@]3(CO)[C@H]4[C@H](O)C[C@]5(C)[C@@H](C6=CC(=O)OC6)CC[C@]5(O)[C@@H]4CC[C@]3(O)C2)[C@H](O)[C@H](O)[C@H]1O
active: [1] 628 nM | [6] 328 nM | [8] 645 nM | [10] 19500 nM
inactive: [2] | [11] | [12] | [17] | [18] | [16] | [7] | [9]

Cc1cccc(OP(=O)(Oc2cccc(C)c2)Oc2cccc(C)c2)c1
active: [10] 21900 nM
inactive: [1] | [2] | [5] | [16] | [6] | [7] | [8] | [9] | [13]

BrCc1ccc(Br)cc1
inactive: [1] | [14] | [11] | [18] | [16] | [7] | [8] | [9] | [13] | [10]
